PubChem BioAssay (NCI)
About 83,000 compounds went through this panel and 20% of them were active in at least one assay; those are over-represented in the sample as a whole.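 48-hour exposure, single concentration, 96-well plates; percent growth endpoint where 0 means no net growth. Active: below 10.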 Active and inactive are the calls of the source.

Columns and labels:
Experiment in all cases: NCI-60 one-dose screen, 48 h (100 = growth as untreated, 0 = no growth, -100 = all killed)
Details in all cases: 10 µM unless noted
T-47D breast = tested on: T-47D breast
BT-549 breast = tested on: BT-549 breast
MDA-MB-435 melanoma = tested on: MDA-MB-435 melanoma
SW-620 colon = tested on: SW-620 colon
HCT-116 colon = tested on: HCT-116 colon
HCC-2998 colon = tested on: HCC-2998 colon
KM12 colon = tested on: KM12 colon
MCF7 breast = tested on: MCF7 breast

Measured: growth

CCCCCCCCCCCCCCCC1=NCCN1
active: T-47D breast -15.4% | MDA-MB-435 melanoma 0.615% | SW-620 colon 7.4%
inactive: BT-549 breast 98% | HCT-116 colon 34.6% | HCC-2998 colon 73.8% | KM12 colon 64.1%

CN(C)CCNC(=O)n1cc(-c2ccncc2)c(-c2cc(O)cc(Cl)c2)n1
inactive: T-47D breast 106% | BT-549 breast 102% | MDA-MB-435 melanoma 51.1% | SW-620 colon 109% | HCT-116 colon 86.2% | HCC-2998 colon 119% | KM12 colon 106%

CCCCCCCCCCCC1=NC(C)(C)CN1C(C)C
inactive: T-47D breast 36.3% | BT-549 breast 77.9% | MDA-MB-435 melanoma 11.2% | SW-620 colon 47.8% | HCT-116 colon 21.5% | KM12 colon 25.3%
active: HCC-2998 colon -58.5%

O=C1/C(=C/N2N=C(c3ccc(Cl)cc3)CC2c2ccccc2O)SC(=S)N1c1cccc(C(F)(F)F)c1 (centres undefined)
inactive: T-47D breast 27.4% | BT-549 breast 71.7% | MDA-MB-435 melanoma 64.6% | SW-620 colon 64.7% | HCT-116 colon 45.5% | HCC-2998 colon 62.3% | KM12 colon 38%

C[N+](C)(C)CCCCCCCCCC[N+](C)(C)C
inactive: T-47D breast 88.6% | BT-549 breast 78.7% | MDA-MB-435 melanoma 103% | SW-620 colon 95.8% | HCT-116 colon 106% | HCC-2998 colon 105% | KM12 colon 103%

Clc1ccc(Cl)c(N=Cc2ccc3c(c2)OCO3)c1
inactive: T-47D breast 101% | BT-549 breast 96.2% | MDA-MB-435 melanoma 106% | SW-620 colon 107% | HCT-116 colon 104% | HCC-2998 colon 98.5% | KM12 colon 106%

NC(N)=N/N=C/c1cccc(Cl)c1Cl
active: MDA-MB-435 melanoma 4.26% | SW-620 colon -4.72% | HCC-2998 colon 7.38%
inactive: T-47D breast 81.5% | BT-549 breast 65.9% | HCT-116 colon 67.9% | KM12 colon 10.5%

CCN(CC)c1ccc2c(cc1=O)[C@@H](NC(C)=O)CCc1cc(OC)c(OC)c(OC)c1-2
active: BT-549 breast 1.73% | MDA-MB-435 melanoma -43.9% | HCT-116 colon 3.75% | KM12 colon 5.97%
inactive: T-47D breast 82.2% | SW-620 colon 23.3% | HCC-2998 colon 22.9%

COc1ccc(-c2nc3c(c(-c4ccc(Cl)cc4)nn3-c3ccccc3)c(-c3ccc(O)cc3)c2C#N)cc1
inactive: T-47D breast 24.6% | BT-549 breast 54.4% | MDA-MB-435 melanoma 44.3% | SW-620 colon 48.5% | HCT-116 colon 12% | HCC-2998 colon 70.3% | KM12 colon 34.4%

Oc1ccccc1-c1nnc(COc2ccc(Cl)cc2Cl)o1
inactive: T-47D breast 42.6% | BT-549 breast 63.3% | MDA-MB-435 melanoma 63.9% | MCF7 breast 20.6% | HCT-116 colon 18.2% | HCC-2998 colon 76.8% | KM12 colon 41.5%

CN1C(=O)N(C)C2C1NN=c1s/c(=C\c3ccc(Br)cc3)c(=O)n12 (centres undefined)
inactive: T-47D breast 28.7% | BT-549 breast 50.8% | MCF7 breast 13.4% | HCT-116 colon 25% | HCC-2998 colon 53% | KM12 colon 23.3%
active: MDA-MB-435 melanoma -50.4%

Cc1[nH]c2ccccc2c1C1=CC(=O)C=CC1=O
inactive: T-47D breast 28.5% | BT-549 breast 96.9% | MDA-MB-435 melanoma 38.9% | SW-620 colon 69.2% | HCC-2998 colon 98.8% | KM12 colon 88.2%

O=C1Nc2ccc(Cl)cc2/C1=C\c1c(-c2ccc(F)cc2)nc2ccccn12
active: T-47D breast 9.64% | MDA-MB-435 melanoma -34.5% | SW-620 colon 8.89% | HCT-116 colon -78.7% | KM12 colon -32.1%
inactive: BT-549 breast 15.7% | HCC-2998 colon 44.7%

CCc1c(C)c2ccc(O)c(-c3cc(-c4ccccc4)c(C#N)c(=O)[nH]3)c2oc1=O
inactive: T-47D breast 85.9% | BT-549 breast 113% | MDA-MB-435 melanoma 114% | MCF7 breast 84.7% | HCT-116 colon 95.7% | HCC-2998 colon 111% | KM12 colon 96.2%

N/C(=N\OC(=O)c1ccccc1)C(Cc1ccccc1)C(=O)NOC(=O)c1ccccc1 (centres undefined)
inactive: T-47D breast 76.1% | BT-549 breast 26.4% | MCF7 breast 51.3% | HCC-2998 colon 96.4% | KM12 colon 24.2%
active: MDA-MB-435 melanoma 5.12% | HCT-116 colon 2.08%

CC(C)[C@@]12C[C@@H](OC(=O)C3CO3)[C@@](C)(O1)[C@@H]1CC[C@@H](C)[C@H]1[C@@H]2OC(=O)/C=C/c1ccccc1 (some centres undefined)
inactive: T-47D breast 58.8% | BT-549 breast 77.1% | MDA-MB-435 melanoma 109% | MCF7 breast 85.7% | HCT-116 colon 85.9% | HCC-2998 colon 95% | KM12 colon 99.7%

CC(SC(C)C(=O)N/N=C/c1cccc(Cl)c1)C(=O)N/N=C\c1cccc(Cl)c1 (centres undefined)
inactive: T-47D breast 87.8% | BT-549 breast 102% | MDA-MB-435 melanoma 72.8% | SW-620 colon 27.7% | HCC-2998 colon 96.5% | KM12 colon 71.7%

CCOC(=O)c1ccc2c(c1)[n+](=O)c(C(=O)c1ccc3ccccc3c1)c(C(F)(F)F)n2[O-]
active: T-47D breast -91.1% | BT-549 breast -48.5% | MDA-MB-435 melanoma -78% | SW-620 colon -89.6% | HCT-116 colon -100% | HCC-2998 colon -97.6% | KM12 colon -92%
